Screening data (PubChem BioAssay)
CYP2C9 activ – activators of human CYP2C9 | 96,000 tested, 1.4% active | activation factor at 5 µM | AID 1024 | recombinant CYP2C9, luciferin-H conversion, luminescence; active compounds read high; factor 1 = untreated enzyme, 0 = blocked | P11712;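 active = activation factor of 2 or more for CYP2C9 at a 5 µM dose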;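 also: 0 = sulfaphenazole-blocked wells and 1 = vehicle-only wells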
PLK1 kinase inh – blocks human PLK1 kinase activity; inhibition, % at 10 µM; 97,000 tested, 0.53% active; P53350; recombinant PLK1 kinase, TR-FRET peptide phosphorylation;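 active = inhibition of 50% or more in the single-concentration screen; inactive = inhibition below 50%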;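 also: 0% = DMSO max control and 100% = H-89 dihydrochloride min control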
Target sequence (P53350 whole entry, looked up): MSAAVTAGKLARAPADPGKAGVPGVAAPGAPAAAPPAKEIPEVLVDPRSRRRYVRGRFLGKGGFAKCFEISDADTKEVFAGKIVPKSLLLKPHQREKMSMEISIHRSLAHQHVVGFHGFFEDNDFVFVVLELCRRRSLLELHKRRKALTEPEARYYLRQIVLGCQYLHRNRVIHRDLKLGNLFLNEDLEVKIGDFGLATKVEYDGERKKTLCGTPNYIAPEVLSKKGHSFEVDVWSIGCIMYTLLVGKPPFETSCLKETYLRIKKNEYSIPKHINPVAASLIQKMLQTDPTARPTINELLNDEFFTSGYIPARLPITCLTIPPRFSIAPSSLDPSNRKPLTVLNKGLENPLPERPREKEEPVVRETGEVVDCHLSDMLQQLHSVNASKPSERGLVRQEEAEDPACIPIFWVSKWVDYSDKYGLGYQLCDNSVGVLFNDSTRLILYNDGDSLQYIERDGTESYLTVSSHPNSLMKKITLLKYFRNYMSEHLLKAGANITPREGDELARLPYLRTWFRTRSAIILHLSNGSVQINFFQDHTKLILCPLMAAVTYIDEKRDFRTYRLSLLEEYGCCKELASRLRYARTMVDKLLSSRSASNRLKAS
CYP2C19 activ – increases human CYP2C19 enzyme activity. recombinant CYP2C19, luciferin-H EGE luminescence; active compounds read high; 0 = fully inhibited enzyme, 1 = untreated enzyme. AID 1025. P33261. activation factor at 5 µM. 96,000 tested, under 10 active;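 active = activation factor of at least 2 at 5 µM in the primary screen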;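 also: 0 = wells with 2.5 mM tranylcypromine and 1 = vehicle-only wells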
CYP2C19 inh – inhibitors of human CYP2C19. inhibition, % at 5 µM. CYP2C19 Supersomes, luciferin-H EGE luminescence, 30 min. 96,000 tested, 21% active;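 active = CYP2C19 inhibition above a set limit at 5 µM in the primary screen, cut at about 50% in these data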;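 also: plate controls were negative control wells for no effect and 2.5 mM tranylcypromine positive control for full effect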
CYP2C9 inhib – blocks human cytochrome P450 2C9. AID 777. CYP2C9 Supersomes, luciferin-H conversion, luminescence. inhibition, % at 5 µM. 96,000 tested, 20% active. P11712;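 active = blocking of liver enzyme CYP2C9 beyond about 50% at 5 µM, limit read from the data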
Plk1 PBD FP – Plk1 (human) PBD binding inhibition; Plk1 PBD phosphopeptide binding, fluorescence polarization; 97,000 tested, 0.13% active; P53350; inhibition, %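 (tested at about 20 µM)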; in the data active = inhibition above about 34%, passing the limit was not always enough
* marks the source's active call; other numbers are inactive results; / = no result shown. Only some compounds are listed: those with a hit (about 28% of all), similar ones and a draw of the others.

SMILES | CYP2C9 activ | PLK1 kinase inh | CYP2C19 activ | CYP2C19 inh | CYP2C9 inhib | Plk1 PBD FP
COc1cc([N+](=O)[O-])ccc1NC(=O)CCCOc1cccc(C)c1C | 1 | -14 | 0.8 | 15 | -5 | -22
CCn1c(CNc2ccccc2Cl)nnc1SCC(=O)NCc1ccccc1 | 0.8 | -14 | 0.9 | 9 | 20 | 7
CCC(=O)N1CN(S(=O)(=O)c2ccc(C)cc2)CC1C (stereo not given) | 0.9 | 2 | 0.5 | 53* | 13 | 16
COc1cccc(-c2cc(C(=O)Nc3cc(C)nn3-c3ccccc3)no2)c1 | 1.5 | 8 | 1.2 | -20 | -51 | -17
CCCN(CCC)CCSc1nc(O)c(C(C)C)c(=O)[nH]1 | 1 | / | 1.1 | -6 | 0 | /
COc1ccc(-c2cc(C(=O)OCC(=O)Nc3cc(C)on3)c3ccccc3n2)cc1OC | 0.5 | -16 | 0.5 | 53* | 46 | -13
CN(C)S(=O)(=O)c1ccc(-c2csnn2)s1 | 1.5 | -17 | 0.6 | 37 | -45 | 2
COC(=O)C1=C(C)NC2=C(C(=O)CC(C)(C)C2)C1c1ccsc1 (stereo not given) | / | -9 | / | / | / | -6
C=CCn1c(SCC(=O)NCc2ccco2)nc2sc3c(c2c1=O)CCCC3 | 0.8 | -7 | 1 | 1 | 20 | -20
Cc1cc(C)cc(NC(=O)CSc2nnc(-c3ccccc3)n2N)c1 | 1 | -4 | 0.9 | 7 | -3 | -9
COc1cc(NC(=O)c2ccco2)c(OC)cc1NC(=O)Nc1ccccc1Cl | 0.4 | -3 | 0.2 | 85* | 60* | -11
Cc1ccccc1-n1ccnc1SCC(=O)O | 0.7 | -6 | 0.8 | 23 | 27 | -10
COc1ccccc1-c1cc(C(=O)N2CCc3ccccc3C2)c2ccccc2n1 | 0.4 | 7 | 0.5 | 48 | 64* | -32
CC(C)Cn1cnc2c1c(=O)n(CC(=O)Nc1ccc3c(c1)OCO3)c(=O)n2Cc1ccccc1 | 1.1 | -10 | 1 | -1 | -12 | -32
O=C(NCCc1ccc(Cl)cc1)C1CCC(=O)N1Cc1ccc(F)cc1 (stereo not given) | 0.3 | -15 | 0.3 | 73* | 66* | -25
COc1cc(/C=N/n2cnnc2)ccc1OCCSc1ccc(C)cc1 | 0.5 | -15 | 0.2 | 80* | 54* | 5
CCOC(=O)CN1C(=N)N(c2nc(NC(C)C)nc(NC(C)C)n2)CC1=O | / | -9 | / | / | / | 15
O=C(CSc1ncnc2c1oc1ccccc12)NCc1ccco1 | 0.4 | -6 | 0.8 | 17 | 60* | -5
CNC(=O)CN(c1cc(C)ccc1C)S(C)(=O)=O | 0.9 | 5 | 0.8 | 21 | 10 | 4
C(=C\c1ccccc1)/CSc1nnc(-c2cccnc2)o1 | 0.8 | -9 | 0.4 | 55* | 16 | -17
COc1ccc(OCCNc2cc(N3CCOCC3)ccc2[N+](=O)[O-])cc1 | 0.4 | 20 | 0.6 | 45 | 63* | -13
COC(=O)C1CCN(C(=O)c2ccc(SC)cc2OC)CC1 | 0.9 | -11 | 0 | 99* | 12 | 18
CCn1c(-c2ccc(F)cc2)cnc1SCC(=O)N1CCCCC1C (stereo not given) | 0.6 | -7 | 0.4 | 63* | 40 | -17
CCCc1cc(C(N)=O)c(NC(=O)c2cc(C)on2)s1 | 0.4 | -7 | 0.8 | 18 | 64* | -17
CC(=O)c1sc(NC(=O)c2cc3c(C)nn(-c4ccccc4)c3s2)nc1C | 0.9 | -18 | 1 | 2 | 8 | 10
SMILES | CYP2C9 activ | PLK1 kinase inh | CYP2C19 activ | CYP2C19 inh | CYP2C9 inhib | Plk1 PBD FP
O=C1CSc2ccc(C(=O)N3CCN(c4ccccn4)CC3)cc2N1 | 0.8 | -14 | 0.8 | 24 | 20 | 3
Cn1cc(S(=O)(=O)NCc2cccs2)c(=O)n(C)c1=O | 1.1 | -19 | 1.2 | -18 | -13 | -24
CCOC(=O)c1sc(NC(=O)CSc2nnnn2-c2ccccc2)c(C(=O)OCC)c1C | 0.5 | -38 | 0.9 | 10 | 49 | -14
CCN(CC)CCCn1c(C)cc2c(c1=O)C(c1cccc(Cl)c1)C(C#N)=C(N)O2 (stereo not given) | / | -5 | / | / | / | 47*
CCn1c(-c2ccccc2O)n[nH]c1=S | 1 | -7 | 0.6 | 35 | 4 | -9
COCCCN1C(=O)c2ccc(C(=O)Nc3ccccc3OC)cc2C1=O | 2* | -12 | 0.7 | 35 | -100 | -7
O=C1NC(c2ccccc2)(C(F)(F)F)C(=O)N1Cc1cccnc1 (stereo not given) | 0.5 | -5 | 0.2 | 84* | 51* | -15
CCOC(=O)c1nnn(-c2nonc2N)c1CN(C)Cc1ccccc1 | 0.2 | / | 0.7 | 33 | 83* | /
CCN(CC)C(=O)CCCOc1ccc(Cl)cc1Cl | 0.8 | -4 | 0 | 97* | 21 | 19
COc1ccc(NC(=O)COC(=O)c2cnccn2)cc1Cl | 1.1 | -7 | 1.1 | -6 | -10 | -15
COc1ccc(-c2nnn(CC(=O)N(Cc3ccccc3Cl)C(C(=O)NCC3CCCO3)c3ccco3)n2)cc1OC (stereo not given) | 0.1 | -6 | 0.8 | 19 | 92* | -12
c1ccc(-c2nnc(CSc3nnc(-c4ccncc4)n3Cc3ccco3)o2)cc1 | 0.3 | -8 | 0.3 | 67* | 71* | -14
O=C(Cc1cccs1)Nc1ccc(N2CCOCC2)cc1 | 0.9 | -15 | 0.7 | 30 | 14 | 16
COc1ccc(N(CC(=O)Nc2ccccc2SC)S(C)(=O)=O)cc1OC | 0.8 | -3 | 0.9 | 14 | 25 | 5
COc1ccc(OCC(=O)Nc2ccccc2OC)cc1 | 1 | / | 0.4 | 63* | 2 | /
CCOC(=O)c1cccc(NC(=O)CSc2nc3cccnc3n2C)c1 | 0.5 | -13 | 0.4 | 58* | 49 | 17
Cc1ccc(CCN2CC(C(=O)NCCCN3CCCCCC3)CC2=O)cc1 (stereo not given) | 1.1 | 17 | 1.1 | -13 | -10 | 12
CCOC(=O)c1ccc(N/C(=N\S(=O)(=O)c2ccccc2C)c2ccccc2)cc1 | 0.7 | 2 | 0.8 | 23 | 31 | -2
O=C(/C=C(\c1ccc(Cl)cc1)n1cncn1)c1ccc(Cl)cc1 | 0.9 | -10 | 0.1 | 90* | 8 | 1
O=C(COC(=O)C1CC(=O)N(c2ccc3c(c2)OCCO3)C1)Nc1ccc2c(c1)CCC2 (stereo not given) | 0.6 | 3 | 0.6 | 41 | 44 | -1
COc1ccc(Br)cc1CNC(=O)CCc1nc(-c2ccccc2F)no1 | 0.4 | -9 | 0.3 | 65* | 57* | 13
O=C(COC(=O)Cc1ccsc1)NCC12CC3CC(CC(C3)C1)C2 | 0.6 | -11 | 0.4 | 59* | 37 | -10
COc1ccccc1NC(=S)NCCc1ccc(Cl)cc1 | 0.8 | -4 | 0.3 | 71* | 19 | -18
CCC(C)(C)n1nnnc1C(c1ccc2ncccc2c1)N1CCN(c2nc3ccccc3s2)CC1 (stereo not given) | 0.1 | -5 | 0.9 | 7 | 88* | 9
CCCn1c(-c2ccc(F)cc2)cnc1SCC(=O)O | 0.9 | -9 | 0.9 | 6 | 14 | 0
COc1cc(Br)c(CC(=O)O)cc1OC | 1.1 | / | 1 | 2 | -9 | /
